A number with no mark means an inactive call. The source made the active and inactive calls.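 How the source made its calls: active means normalized viability below 100% at a tested concentration; inactive means the rest.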
Test: ovarian cancer cell viability with rucaparib, profiling panel, oncology-focused library, rucaparib conditional (AID 1508598)
Settings: patient-derived ovarian cancer cells, CellTiter-Glo viability, 144 h; at 0.00122 µM; OCI-P5x cells; without rucaparib; stronger effect = lower value

Row | Structure (SMILES) | viability
1 | O=c1[nH]c(=O)n([C@@H]2C[C@H](O)[C@@H](CO)O2)cc1F | 15.4% (active)
2 | COc1cccc2c1C(=O)c1c(O)c3c(c(O)c1C2=O)C[C@@](O)(C(C)=O)C[C@H]3O[C@H]1C[C@H](N)[C@H](O)[C@H](C)O1 | 101%
3 | C[C@]12CC[C@H]3c4ccc(O)cc4CC[C@H]3[C@@H]1CC[C@H]2O | 116%
4 | CC1=C(/C=C/C(C)=C\C=C\C(C)=C/C(=O)O)C(C)(C)CCC1 | 65.9% (active)
5 | CC(C)CC(CC(=O)NO)C(=O)N[C@@H](Cc1ccc2ccccc2c1)C(=O)N[C@@H](C)C(=O)NCCN (stereo not given in full) | 99.8% (active)
6 | COc1cccc2c1C(=O)c1c(O)c3c(c(O)c1C2=O)C[C@@](O)(C(=O)CO)C[C@H]3O[C@H]1C[C@H](N)[C@@H](O)[C@H](C)O1 | 106%
7 | COc1ccc(C2=N[C@H](c3ccc(Cl)cc3)[C@@H](c3ccc(Cl)cc3)N2C(=O)N2CCNC(=O)C2)c(OC(C)C)c1 | 85.3% (active)
8 | CO[C@H]1C[C@H]2CC[C@@H](C)[C@@](O)(O2)C(=O)C(=O)N2CCCC[C@H]2C(=O)O[C@H]([C@H](C)C[C@@H]2CC[C@H](OC(=O)C(C)(CO)CO)[C@H](OC)C2)CC(=O)[C@H](C)/C=C(\C)[C@@H](O)[C@@H](OC)C(=O)[C@H](C)C[C@H](C)/C=C/C=C/C=C/1C | 69.5% (active)
9 | O=C(O)c1cc(I)ccc1NC(=O)[C@H](Cc1ccccc1)NCc1ccccc1 | 99.9% (active)
10 | Nc1ncn([C@@H]2O[C@H](CO)[C@@H](O)[C@@H]2O)c(=O)n1 | 123%
